Assay outcomes from PubChem BioAssay.
An excerpt weighted towards active compounds, which were near 3% of everything screened.
ERK AVP inh: inhibitors of vasopressin-stimulated ERK signaling pathway | HEK293-V1b, vasopressin-stimulated pERK AlphaScreen | Potency, µM (titrated, usually from 57.5 µM), hits mostly inhibitors | 72,000 tested, 0.99% active | AID 995; also: nearly all actives have a fitted effect of over 55% in size
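Phosphorylated ERK1/2 detected via AlphaScreen bead proximity in lysates of V1b-expressing HEK293 cells given 25 nM vasopressin for 5 min after 30 min compound exposure (37 °C). AC50 from Hill equation; basal DMSO 0%, vasopressin 100%.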
Ub-GFP proteasome: proteasome inhibitors stabilizing ubiquitin-GFP reporter | Ubiquitin-GFP reporter cells, proteasome inhibition, GFP fluorescence; response scale: untreated = 0%, 10 µM MG-132 = 100% | Potency, µM (doses to about 45.9 µM), most hits filed as activators | 67,000 tested, under 10 active; active = well fitted activation curve with a large enough effect, not every such curve was filed as active; inconclusive = small, poorly fitted or top-dose-only effect, or another doubt; inactive = no such curve, though single readings can be large or run the other way
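U2OS cells expressing ubiquitin(G76V)-GFP, seeded overnight in 0.5% FBS medium, then treated 4 hr at 37 C across 46 uM to 2.9 nM. GFP-positive cells counted by laser cytometry (488 ex/515 em); %activity scaled between basal and 10 uM MG-132.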
Epigenetic mod: derepresses silenced GFP locus in mouse C127i cells; mouse C127i GFP locus derepression, cytometry, 30 h; Potency, µM (titrated, usually from 46.1 µM); 68,000 tested, 0.09% active; AID 597
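Derepression screen: silenced CMV-GFP reporter in murine C127i cells, 30 h compound incubation at 37 C, washed cells imaged by laser-scanning cytometer to enumerate GFP-expressing objects of 20 to 120 um.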
HBB splicing: hemoglobin beta splicing modulation; Potency, µM (titrated, usually from 46.1 µM), most hits filed as activators; HBB splicing reporter cell assay, activation; EGFP reporter with mutant IVS2-654 intron; response scale: normalised to 500 nM splice-correcting PNA; 65,000 tested, 0.06% active
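Compounds were applied for 2 days to HeLa EGFP-654 cells, 500/well in Optimem with 2% FCS. The reporter's EGFP is disrupted by mis-splicing of beta-globin intron IVS2-654. Readout: summed well GFP fluorescence from 488 nm laser scanning; reference was 500 nM antisense […] 654 PNA.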
Hsp90 Hop PPI: changes Hsp90-Hop TPR2A binding signal, up or down; 71,000 tested, 0.44% active; AID 595; Potency, µM (titrated, usually from 57 µM); AlphaScreen TPR2A-His6 binding biotin-Hsp90 C-terminal peptide; active = well fitted curve in either direction with a large enough effect; inconclusive = small, poorly fitted or top-dose-only effect, or another doubt
Tau fil binding: binders of human tau filaments. recombinant tau filaments, thioflavin S fluorescence, 15 h; filaments grown with octadecylsulfate alongside compound. P10636. AID 596. 71,000 tested, 2% active. Potency, µM (top dose mostly 57.1 µM);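 also: actives lower thioflavin S fluorescence by blocking filaments or displacing dye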
Target sequence (P10636 whole entry, looked up): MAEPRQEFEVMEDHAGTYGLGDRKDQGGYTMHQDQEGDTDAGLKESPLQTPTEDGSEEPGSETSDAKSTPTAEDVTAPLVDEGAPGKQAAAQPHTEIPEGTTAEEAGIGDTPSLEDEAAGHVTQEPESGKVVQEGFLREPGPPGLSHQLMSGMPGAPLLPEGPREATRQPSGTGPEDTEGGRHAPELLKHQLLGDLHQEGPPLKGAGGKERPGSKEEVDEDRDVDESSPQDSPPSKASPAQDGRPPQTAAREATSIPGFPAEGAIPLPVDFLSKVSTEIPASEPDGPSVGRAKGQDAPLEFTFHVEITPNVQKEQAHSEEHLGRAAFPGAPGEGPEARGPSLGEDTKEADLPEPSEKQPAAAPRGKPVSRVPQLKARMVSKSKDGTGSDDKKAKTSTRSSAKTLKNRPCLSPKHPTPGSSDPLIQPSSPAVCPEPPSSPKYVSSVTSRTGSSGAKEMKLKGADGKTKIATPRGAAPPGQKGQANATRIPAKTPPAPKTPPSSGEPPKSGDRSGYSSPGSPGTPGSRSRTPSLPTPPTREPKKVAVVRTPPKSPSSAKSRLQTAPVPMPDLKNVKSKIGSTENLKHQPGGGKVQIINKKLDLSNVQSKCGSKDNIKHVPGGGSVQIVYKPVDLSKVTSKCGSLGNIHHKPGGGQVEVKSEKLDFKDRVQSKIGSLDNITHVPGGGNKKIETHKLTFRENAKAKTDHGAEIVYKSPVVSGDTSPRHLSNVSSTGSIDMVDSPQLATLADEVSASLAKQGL
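Assay mix: 1 uM His-tagged tau, 30 uM sodium octadecylsulfate, thioflavine S dye in HEPES/NaCl/DTT buffer. Compound is added prior to the inducer. Fluorescence after 15 h at 37 C.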
Large screens that a line does not name were inactive; ! = a repeat was not active. Unless noted, calls follow the shape of the dose curve; as a rule, active = well fitted curve in the direction sought with a large enough effect; inconclusive = small, poorly fitted or top-dose-only effect, or another doubt; inactive = no such curve, though single readings can be large; an effect the other way counts as inactive or inconclusive.

Cn1c(=O)c(-c2ccc(Cl)cc2)nc2cnc(N3CCNCC3)nc21	none
Clc1ccc(N2CCN(c3ncnc4c3oc3ccccc34)CC2)cc1	Hsp90 Hop PPI inconclusive
CC(=O)c1ccc2c3c(ccc(O)c13)CC2	ERK AVP inh 32µM, Hsp90 Hop PPI inconclusive, Tau fil binding 4µM
OC(CCN1CCOCC1)(c1ccc(Cl)cc1)C1CCCCC1 (stereo unspecified)	Tau fil binding 20µM (no result: HBB splicing)
Cc1cc(Cc2cc(C)c(N)cc2N)c(N)cc1N	none
NCCCCNCCCN	none
COC(=O)c1ccc(C(NC(=O)OCc2ccccc2)/C(F)=C/[C@@H](C)C(=O)NC2CCCCC2)cc1 (stereo partly specified)	none (no result: Ub-GFP proteasome, Epigenetic mod)
Cc1ccccc1Cn1c(=N)n(CC(O)c2ccco2)c2ccccc21 (stereo unspecified)	Tau fil binding 15.8µM
N#Cc1cc2ccccc2nc1SCC(=O)Nc1ccc(S(=O)(=O)N2CCCC2)cc1	Tau fil binding 16µM
Cc1cc(C)n2nc(C(=O)Nc3ccc4c(c3)OCO4)nc2n1	Tau fil binding 31.6µM
N#CCCN1CCN(C(=S)c2ccc(-c3cc(Cl)ccc3Cl)o2)CC1	Tau fil binding 2.51µM (no result: HBB splicing)
CCN1C(=O)/C(=c2\o/c(=C3\C=Cc4ccccc4N3CC)c(=O)n2CC)SC1=S	Tau fil binding inconclusive (no result: HBB splicing)
CC(C)(C)C(=O)/C=C(N)/C=C/c1ccccc1	Tau fil binding 25µM
CC(=O)OCC1OC(c2ccccc2)C(OC(C)=O)C(OC(C)=O)C1OC(C)=O (stereo unspecified)	none
Cc1nnc2sc(-c3cccc4ccccc34)nn12	none
O=C1c2ccccc2-c2onc3ccc(NCc4ccco4)c1c23	none (no result: ERK AVP inh, Ub-GFP proteasome, HBB splicing, Hsp90 Hop PPI, Tau fil binding)
NC(=O)CSc1nnc2n(-c3ccccc3)c(=O)c3c4c(sc3n12)CCCCC4	none (no result: ERK AVP inh, Ub-GFP proteasome, HBB splicing, Hsp90 Hop PPI, Tau fil binding)
CCNc1ncc2nc(-c3cccs3)c(=O)n(CCC#N)c2n1	ERK AVP inh 5µM
CCn1c(Cc2ccccc2)nnc1SCC(=O)Nc1ccc(N2CCOCC2)c(Cl)c1	none
CC(C)=C[C@H]1[C@@H](COC(=O)c2cc3c(cc2Cl)OCO3)C1(C)C	none
CCOC(=O)C1=C(CN2CCC(C)CC2)NC(=O)NC1c1ccc(Cl)cc1 (stereo unspecified)	Tau fil binding 15.8µM
O=C1C(C=NCCCN2CCCC2=O)=C(O)c2ccccc21	none (no result: HBB splicing)
CN(C)CCCN=c1c2ccccc2n(C)c2[nH]c(=O)n(C)c(=O)c12	none
CCCC/C=C/C(NC(=O)OCc1ccccc1Cl)c1ccccc1 (stereo unspecified)	Hsp90 Hop PPI inconclusive (no result: Ub-GFP proteasome, Epigenetic mod)
N#CCCn1c(=O)c(-c2cccs2)nc2cnc(Nc3ccccc3)nc21	Ub-GFP proteasome inconclusive
C(=N\n1cnnc1)/c1ccc2ncccc2c1	Tau fil binding 12.6µM
COc1ccc2c(c1)CCC1C2CC[C@]2(C)[C@H](NCCCCCCN3C(=O)C=CC3=O)CC[C@@H]12 (stereo partly specified)	none
N#CCCCSc1nnc(CSc2nc3ccccc3s2)n1-c1ccccc1	ERK AVP inh 25µM
O=c1cc(-c2c(F)c(F)c(F)c(F)c2F)oc2c(F)c(F)c(F)c(F)c12	ERK AVP inh inconclusive, HBB splicing inconclusive, Tau fil binding 15.8µM
FC(F)(F)c1ccccc1-c1ccc2ncnc(NCc3cccnc3)c2c1	none
O=c1c(-c2ccccc2)nc2cnc(N3CCNCC3)nc2n1Cc1cccs1	Tau fil binding 5.01µM
Nc1ccc(N=Nc2ccccc2)c(N)c1	ERK AVP inh inconclusive, Hsp90 Hop PPI inconclusive, Tau fil binding 1.6µM (no result: Ub-GFP proteasome, Epigenetic mod)
CC1(c2ccc3noc(-c4ccc(Cl)cc4)c3c2)OCCO1	ERK AVP inh 16µM, Tau fil binding inconclusive (no result: Ub-GFP proteasome)
COc1ccc(C(=O)Nc2cccc(C)c2)cc1S(=O)(=O)N1CCOCC1	none
CC1=NN(C(=O)c2ccncc2)C(=O)[C@@H]1N=Nc1ccc2ccccc2c1	Tau fil binding 1.58µM
CC(=NCCCn1ccnc1)C1=C(O)c2ccccc2C1=O	HBB splicing inconclusive, Hsp90 Hop PPI 13µM
Cc1ccc(NC(=O)NCCCN2CCOCC2)cc1	none
C=CCn1c(SCC(=O)Nc2cccc(C)c2)nnc1-c1cnccn1	none (no result: Ub-GFP proteasome)
c1ccc(-c2cc(-c3nn4c(-c5ccco5)nnc4s3)c3ccccc3n2)cc1	Tau fil binding 0.63µM
C[C@H]1[C@H](C)CC[C@@]2(C(=O)O)CC[C@]3(C)C(=CC[C@@H]4[C@@]5(C)CC[C@H](O)C(C)(C)[C@@H]5CC[C@@]43C)[C@@H]12	Tau fil binding inconclusive (no result: ERK AVP inh, HBB splicing)
C/C(=C\C(=O)c1ccc(C)o1)Nc1ccc2c(c1)OCO2	ERK AVP inh inconclusive, Tau fil binding 12.6µM
COc1cc2c(cc1OC)-c1cc(=Nc3c(C)cc(C)cc3C)n(C)c(=O)n1CC2	ERK AVP inh 6.3µM
O=C1c2cc([N+](=O)[O-])ccc2-c2ccc3c4ccc5c6c(ccc(c7ccc1c2c73)c64)C(=O)c1cc([N+](=O)[O-])ccc1-5	Hsp90 Hop PPI inconclusive, Tau fil binding 1.58µM
O=C(c1ccco1)N1CCN(c2ncnc3c(-c4ccccc4)nsc23)CC1	ERK AVP inh 25µM
COc1ccccc1OC[C@H](O)CN1CCN(CC(=O)Nc2c(C)cccc2C)CC1	none
CCN1c2ccccc2NC2N=C(OC)C(c3ccccc3)C21 (stereo unspecified)	ERK AVP inh inconclusive, Tau fil binding 31.6µM
Cc1cccc(N2CCN(C(=O)CCNS(=O)(=O)c3ccc4c(c3)CCC(=O)N4)CC2)c1C	ERK AVP inh 25µM
O=C(CSc1ccc2nnc(-c3ccccc3)n2n1)N1CCN(c2ccccc2)CC1	Tau fil binding 1.58µM (no result: ERK AVP inh, Epigenetic mod)
CC[C@H]1CC[C@H]2[C@@H]3CC=C4C[C@H](OC(C)=O)[C@@H](N)C[C@@]4(C)[C@H]3CC[C@@]12C	none
O=C(CSCc1nc2ccccc2[nH]1)N1CCN(c2ccc(F)cc2)CC1	Tau fil binding 20µM
COC(OC)[C@@H](C)[C@H](OC)[C@@H](C)[C@H](OC)c1ccccc1	none (no result: Ub-GFP proteasome, Epigenetic mod, Hsp90 Hop PPI, Tau fil binding)
CN1CCN(c2ncc3nc(-c4ccc(Cl)cc4)c(=O)n(C)c3n2)CC1	Tau fil binding 3.16µM
NCC(=O)N[C@H](CO)C(=O)O	none
N#CCSc1nc2c(cc1C#N)CCCCCC2	none (no result: ERK AVP inh, Ub-GFP proteasome, HBB splicing, Hsp90 Hop PPI, Tau fil binding)
O=C(c1cc2nc(-c3ccco3)cc(C(F)(F)F)n2n1)N1CCN(c2ccccn2)CC1	ERK AVP inh inconclusive, Tau fil binding 25.1µM
O=C(COC(=O)c1cc(-c2ccco2)nc2ccccc12)NCc1ccc2c(c1)OCO2	ERK AVP inh inconclusive, Tau fil binding 12.6µM
